Results reported in PubChem BioAssay AID811 (The Scripps Research Institute Molecular Screening Center, 2007).
In all, about 16,000 compounds went through this assay and about 10 (0.06%) were called active. No stated cut-off is given here; in the data, active means inhibition above about 45%; inactive means the rest. What follows is part of a selection rich in actives, with near analogues and random picks from the rest.

Target: Toll-like receptor 4 (Homo sapiens) (UniProt O00206)
Test: blocks binding of human TLR4 to MyD88 (AID 811)
Details: Cell-based TLR4-MyD88 binding inhibition assay; at 10 µM; active compounds read high

Toll-like receptor 4 (Homo sapiens), sequence (O00206 whole entry, looked up): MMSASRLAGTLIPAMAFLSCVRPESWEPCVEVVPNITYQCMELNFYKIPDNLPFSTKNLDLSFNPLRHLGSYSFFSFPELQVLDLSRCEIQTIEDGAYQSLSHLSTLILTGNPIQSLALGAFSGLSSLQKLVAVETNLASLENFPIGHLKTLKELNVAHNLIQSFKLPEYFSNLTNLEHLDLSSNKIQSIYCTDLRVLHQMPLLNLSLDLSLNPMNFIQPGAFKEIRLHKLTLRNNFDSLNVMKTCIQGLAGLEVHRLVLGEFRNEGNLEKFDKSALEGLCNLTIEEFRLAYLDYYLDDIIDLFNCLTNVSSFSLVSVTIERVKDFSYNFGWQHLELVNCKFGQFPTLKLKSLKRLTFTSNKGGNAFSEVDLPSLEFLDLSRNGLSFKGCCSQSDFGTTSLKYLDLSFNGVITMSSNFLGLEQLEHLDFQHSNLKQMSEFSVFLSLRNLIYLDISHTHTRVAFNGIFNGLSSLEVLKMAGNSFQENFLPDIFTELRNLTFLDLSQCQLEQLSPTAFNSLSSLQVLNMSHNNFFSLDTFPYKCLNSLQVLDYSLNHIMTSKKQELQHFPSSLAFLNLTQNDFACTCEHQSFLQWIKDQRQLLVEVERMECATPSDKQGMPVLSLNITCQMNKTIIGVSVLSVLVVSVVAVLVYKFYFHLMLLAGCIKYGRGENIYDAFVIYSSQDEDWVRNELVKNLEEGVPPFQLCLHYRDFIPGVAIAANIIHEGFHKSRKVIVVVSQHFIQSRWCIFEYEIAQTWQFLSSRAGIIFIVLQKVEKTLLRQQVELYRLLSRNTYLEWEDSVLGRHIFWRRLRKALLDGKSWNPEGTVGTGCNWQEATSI

inhibition, inactive:
CN(C(=O)Nc1ccc(Cl)cc1)n1cnc2ccccc2c1=O -8.6%, CCOC(=O)Cc1nnc(-c2ccc(Cl)cc2)o1 -0.7%, NS(=O)(=O)c1cc(Br)ccc1I -0.48%, COC(=O)CCN1CCc2cc(N=Nc3ccc(C(F)(F)F)cc3)ccc21 3.28%, O/N=C/c1sccc1Oc1ccccc1 0.35%, O=C(N/N=C/c1ccc(Cl)cc1Cl)/C(=C/c1cccs1)NC(=O)c1ccccc1 -7.21%, CC1(C)CC(=O)c2c(NCc3ccco3)sc(C#N)c2C1 8.27%, N#Cc1c(N)nc2c3c1NC(O)(c1ccccc1)C(C#N)C3c1cc(Cl)ccc1O2 (configuration not stated) -1.34%, N#C/C(=C\c1ccsc1Sc1ccc(Cl)cc1)S(=O)(=O)c1ccc(Cl)cc1 -3.72%, Cc1ccc2sc(NC(=O)NC(=O)c3c(Cl)cccc3Cl)nc2c1 -10.8%, O=S(=O)(c1ccc(Cl)s1)N1CCN(c2ccccc2)CC1 -1.65%, CCOc1ccc(C(N)=O)c(SCC(=O)O)c1 -4.29%, N#CCCN(CCc1ccccn1)S(=O)(=O)c1ccc2c(c1)CCO2 3.85%, CC1=CC(=O)C(CCC2=CC(=O)C(C)=CC2=O)=CC1=O -7.79%, O=C(CCSc1nc2ccccc2o1)N1CCc2cc([N+](=O)[O-])ccc21 -4.41%, CCOc1cc(-c2cccs2)nc(N)n1 1.81%, CCc1ccnc(NS(=O)(=O)c2ccc3c(c2)OCCO3)c1 -7.82%, CCOC(=O)c1c(NS(=O)(=O)c2cccc3nsnc23)sc(C)c1C -17.3%, CC(C)(C)NC(=O)N/N=C/c1[nH]ncc1Br 20.8%, Cc1onc(-c2ccccc2)c1C(=O)Nc1ccc(/C(C#N)=C/c2ccccn2)cc1 -8.57%, O=c1[nH]c2cc(Cl)c(Cl)cc2n1-c1ccncc1 -5.56%, N/C(=N\OC(=O)c1ccc([N+](=O)[O-])o1)c1ccc(OCc2ccc(Cl)cc2)c(Cl)c1 -0.21%, O=C(Nc1ccc(I)cc1Cl)C(=S)NCc1cccs1 3.66%, CCOC1=NC(C(F)(F)F)(C(F)(F)F)N=C(N2CCOCC2)O1 0.2%, O=c1[nH]c2c(=O)[nH]c(=S)[nH]c2nc1/C=C(\O)c1ccccc1 -4.76%, O=C(/C=C/c1cccc2ccccc12)N1CCCCC1 2.1%, c1csc(-c2ccc(-c3ccon3)s2)c1 -1.22%, Cc1ccc(CC(=O)c2cccnc2)cc1 3.89%, N#CC(Cc1ccccc1)Sc1ccccc1 (configuration not stated) 5.75%, c1ccc(-n2cccc2)c(N2CCCCC2)c1 -11.1%, Cc1ccc(C(=O)N2CCN(c3cccc4[nH]ccc34)CC2)cc1 -3.77%, O=C(Nc1ccccc1C(=O)NCc1c(F)cccc1Cl)c1ccccc1Cl 2.65%, CC1(C)CCc2cc(-c3ccnc(SCC(=O)c4ccccc4)n3)ccc2O1 -13.2%, O=C(Nn1cnnc1)c1cccs1 1.09%, COc1ccccc1NC(=O)c1ccc(C#Cc2ccccc2)o1 -2.2%, Cc1noc(C)c1S(=O)(=O)N1CCN(C2c3ccccc3-c3ccccc32)CC1 -0.47%, O=C(NNC(=S)Nc1ccc(S(=O)(=O)N2CCCCC2)cc1)c1ccncc1 7.23%, COc1ccc(OCCC(=O)NNC(=S)Nc2cc(Cl)ccc2Cl)cc1 -3.16%, COC(=O)/C=C/c1cn(C2OCC(CO)C2O)c(=O)[nH]c1=O (configuration not stated) 5.73%, O=C(NCc1ccccc1)c1cc2sccc2s1 3.11%, N/C(=N\S(=O)(=O)c1ccc(Cl)cc1)N1CCOCC1 -3.11%, CC(=O)OC1=CCC2C3CC[C@@]4(C)CC(OC(C)=O)CCC4(C)C3C(OC(C)=O)CC12C (some centres not stated) 5.37%, Cc1nnc(Sc2ccc([N+](=O)[O-])c(Sc3nnc(C)s3)n2)s1 -6.36%, Cc1nc(C(F)(F)F)ccc1C(=O)NC1CCCc2ccccc21 (configuration not stated) 0.52%, CCCc1nc(N)ncc1C(=O)OCC -3.52%, O=C(O)CC(CC(=O)N1CCOCC1)c1ccccc1 (configuration not stated) -5.3%, COc1ccc(/C=N/Nc2nc(C)cc(=O)[nH]2)c(OC)c1 -3.66%, Cc1cc(S(=O)(=O)Oc2ccc(OCc3ccccc3)cc2)c(C)cc1Cl 9.02%, Cc1cc(C)nc(N/C=C(\C#N)S(=O)(=O)c2ccc(Cl)cc2)n1 -13%, CCOC(=O)Cn1cc(Cl)ccc1=O -0.56%, COC(=O)c1sccc1-c1ccc(/C(C)=N/NC(N)=O)o1 0.98%, O=C1C2C3C=CC(O3)C2C(=O)N1OCc1ccc(OC(F)(F)F)cc1 (configuration not stated) 4.1%, Cc1ccc(S(=O)(=O)NNC(=O)c2ccccc2N)cc1 -4.45%, C/C(=N\O)C(C)(C)Nc1ccc(C(C)(C)C)cc1 0.91%, CC(C)CCOS(=O)(=O)c1ccc2c(c1)Cc1cc(S(=O)(=O)OCCC(C)C)ccc1-2 4.69%, CCOCCOCCN(CC)c1ccc(N=Nc2c(C#N)cc([N+](=O)[O-])cc2C#N)c(NC(C)=O)c1 -2.49%, N/C(Cc1ccc(F)cc1F)=N\OC(=O)c1cccc(C(F)(F)F)c1 2.07%, OCCNc1nc2ccccc2[nH]1 -3.29%, CSc1ccc(C(F)(F)F)cc1C(=O)/C=C/N(C)C -5.34%, CSc1nccc(-c2ccc(S(=O)(=O)n3nc(C)c(Br)c3C)s2)n1 2.65%, O=C(CCc1ccc(O)cc1)N/N=C/c1cc(Cl)cc(Cl)c1O -1.07%, COc1ccc(COCC(O)CN2CCN(c3ccc(C(F)(F)F)cn3)CC2)cc1 (configuration not stated) -3.92%, O=C(O)c1onc2ccccc12 -3.17%, Cc1cc(S(=O)(=O)O/N=C(\N)c2snnc2C)cc(C)c1F 11.7%, Cc1ccc2c(c1)C(=O)C(=O)S2 6.48%, CS(=O)(=O)c1ccc(C(=O)Nc2cccc(Cl)c2)cc1 -0.58%, CN(C)C(=O)Nc1ccc(C(C)(C)C)cc1 -8.78%, Cc1ccc(N(C)NC(=O)Nc2ccc(Cl)cc2)nn1 12.1%, CCOC(=O)c1cc(CC)sc1NC(=O)c1cccc(C(F)(F)F)c1 1.92%, Cc1cc(NCc2cccnc2)no1 -4.99%, Cc1nc(C(=O)NNC(=S)Nc2ccccc2C(F)(F)F)cs1 -3.73%, O=[N+]([O-])c1ccc2c(c1)CCN2S(=O)(=O)c1ccccc1 -5.05%, Cc1ccc2oc(=O)n(CC/C(N)=N/OC(=O)c3ccc(C(F)(F)F)nc3C)c2c1 8.34%, CCOC(=O)CNC(=O)c1ccc(-c2cccc([N+](=O)[O-])c2)o1 2.51%, O=C(CSc1nc2ccccc2o1)N1CCC(n2cccc2)CC1 -8.01%, O=C(Nc1ccc(OCc2ccccc2)cc1)Nc1ccc2c(c1)C(=O)OC2 -6.75%, Cn1cc(C(=O)c2ccc(Cl)cc2)cc1/C=C(\C#N)S(=O)(=O)c1ccc(C(F)(F)F)cn1 -4.67%, Cn1cc(C(=O)Nc2ccc(F)c(Cl)c2)c(N)n1 -11.3%, CC(C)(C)c1ccc(C(=O)CC(N)=O)cc1 -4.12%, CC(=O)c1ccc(C#Cc2ccccc2)cc1 -5.26%, O=c1cc(-c2ccccc2)sc2ccc(Cl)cc12 5.03%, COc1cccc(OCc2ccccc2)c1C#N -5%, CSc1nc(N)c2ccccc2n1 -9.58%, CC(=O)Nc1ccc(C)cc1N=Cc1ccncc1 -3.13%, N/C(=N\OC(=O)c1cccc(Cl)c1)c1ccc2nonc2c1 1.32%, CCCN(CCC)S(=O)(=O)c1ccc(C(=O)NNC(=O)c2cc(OC)c(OC)c(OC)c2)cc1 -4.25%, O=[N+]([O-])c1ccc2ncccc2c1-n1cccc1 2.94%, Fc1cccc(Cl)c1CSc1nccn1-c1cccnc1 5.59%, Cn1c(CN2C(=O)CSc3ccc(C(F)(F)F)cc32)nnc1SCC(=O)c1ccccc1 -0.94%, Cc1cc(NC(=O)c2cc(-c3ccccc3)c(C(F)(F)F)s2)no1 -1.45%, O=C1C=C(SCC(=O)c2ccccc2)SC(c2ccc(Cl)cc2)C1 (configuration not stated) -2.02%, O=C(O)CC1(CC(=O)NCc2ccco2)CCCCC1 -10.3%, Cc1cccc(-c2noc(NC(=O)O/N=C/c3ccccc3)n2)c1 5.92%, NC(=O)c1cccc2c1OCCO2 10.1%, Cc1cc2c(cn1)C(=O)c1ccccc1-2 -3.73%, COC(=O)c1cnc(Oc2ccc(N)cc2)cc1C(F)(F)F -9.53%, Cc1cc(/C(N)=N/OC(=O)c2cccs2)c(-c2ccccc2)o1 3.39%, CC(=O)OCC(=O)[C@@]1(O)[C@H](C)CC2C3CCC4=CC(=O)C=CC4(C)C3=CCC21C (some centres not stated) -5.02%, Cc1onc(-c2ccccc2)c1CNS(=O)(=O)c1ccc(-c2ccccn2)s1 -0.5%, O=C(O)c1ccccc1/C=N/Nc1cc(Cl)ccc1Cl -2.5%, Cc1noc(C)c1S(=O)(=O)Nc1cc(C(F)(F)F)ccc1N1CCOCC1 3.25%, O=C(O)CCC(=O)Nc1ccc2c(c1)OCCCO2 -5.34%
